Screen size: about 2,400 compounds; about 580 (24%) were called active.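 The calls were made as follows: active = activity change at or above the mean plus 3 SD of buffer wells without dofetilide, per plate; inactive = the rest.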 The list is a sample of the results.

The target in this assay is Potassium voltage-gated channel subfamily KQT member 2 (Rattus norvegicus) (UniProt O88943). Put plainly: rat KCNQ2 channel activation by compounds alone, confirmation, counter-screen for hERG block protector project, cell-based, CHO, FluxOR thallium flux (AID 1942).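 Also: normalized value minus buffer-control mean plus three SD of buffer wells.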 To be noted: CHO-KCNQ2 cells, FluxOR thallium flux fluorescence; at 10 µM; active compounds read high.
Chain of Potassium voltage-gated channel subfamily KQT member 2 (Rattus norvegicus) (O88943 whole entry, looked up): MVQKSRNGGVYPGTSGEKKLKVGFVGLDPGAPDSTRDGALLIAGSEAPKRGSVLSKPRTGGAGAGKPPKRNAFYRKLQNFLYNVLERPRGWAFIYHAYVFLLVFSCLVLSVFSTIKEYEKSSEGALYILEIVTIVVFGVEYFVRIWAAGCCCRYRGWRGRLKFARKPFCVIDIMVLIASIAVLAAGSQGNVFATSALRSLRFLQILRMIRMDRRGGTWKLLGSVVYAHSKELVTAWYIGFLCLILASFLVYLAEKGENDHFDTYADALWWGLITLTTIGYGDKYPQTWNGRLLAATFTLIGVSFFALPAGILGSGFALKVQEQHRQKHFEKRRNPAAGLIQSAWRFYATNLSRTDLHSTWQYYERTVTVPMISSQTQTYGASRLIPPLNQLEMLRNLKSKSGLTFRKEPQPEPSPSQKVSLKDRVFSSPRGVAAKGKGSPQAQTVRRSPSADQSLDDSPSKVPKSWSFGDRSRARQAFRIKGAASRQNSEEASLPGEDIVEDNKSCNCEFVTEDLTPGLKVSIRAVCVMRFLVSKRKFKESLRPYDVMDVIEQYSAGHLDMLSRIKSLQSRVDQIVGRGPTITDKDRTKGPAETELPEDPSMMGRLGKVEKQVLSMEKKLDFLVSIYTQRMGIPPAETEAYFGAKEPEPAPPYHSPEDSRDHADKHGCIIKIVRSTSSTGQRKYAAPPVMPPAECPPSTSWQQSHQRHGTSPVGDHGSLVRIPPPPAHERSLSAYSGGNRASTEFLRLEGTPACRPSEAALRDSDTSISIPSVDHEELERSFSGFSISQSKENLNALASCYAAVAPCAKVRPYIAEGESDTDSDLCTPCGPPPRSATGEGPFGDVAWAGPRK
For `COc1ccc(C(CC(=O)O)NC(=O)C(c2ccccc2)c2ccccc2)cc1` (centres undefined), the activity change, less the hit threshold was -23.8% (inactive).
With `Cc1cc(C(=O)NCCN2C(=O)S/C(=C\c3cccs3)C2=O)ccc1[N+](=O)[O-]` the figure was -16.8% (inactive); with `O=C(NCC(c1cccs1)N1CCOCC1)c1cc(S(=O)(=O)N2CCOCC2)ccc1F` (centres undefined), -15.4% (inactive).
In the case of `Oc1ccc(N=Nc2ccc3c(c2)OCCO3)c2ncccc12`, the activity change, less the hit threshold was -11.2% (inactive).
With `O=C(NC(C(=O)c1ccccc1)n1cnccc1=O)c1ccccc1` (centres undefined) the figure was -8.7% (inactive); with `O=C(COc1ccccc1[N+](=O)[O-])Nc1cc(Cl)ccc1C(=O)O`, -11.3% (inactive); with `CC(C)CC(=O)Nc1ccc2c3c(cccc13)CC2`, 44.7% (active).
In the case of `Oc1c(Br)cc(Br)cc1C=Nc1cccc2ncccc12` it was 30.9% (active); in that of `S=c1[nH]nc(-c2ccc(Cl)cc2)n1Cc1ccccc1`, -30.3% (inactive); in that of `O=S(=O)(Nc1ccc(O)c2ccccc12)c1ccc(F)cc1`, -19.8% (inactive).
In the case of `Cc1cc(C(=O)NP(=O)(N2CCOCC2)N2CCOCC2)c(C)n1-c1ccc(Br)cc1`, the activity change, less the hit threshold is -22% (inactive).
Take `Cc1cc(C)cc(NC(=O)N2CCCC2C(=O)Nc2ccc(-n3cnnn3)c(C)c2)c1` (centres undefined): the activity change, less the hit threshold is -19% (inactive).
For the molecule `Nc1ccc2c(c1)C(=O)C(=O)c1ccccc1-2`, the activity change, less the hit threshold was -3.9% (inactive).
Consider `c1ccc(-c2ccc(-c3ccncn3)cc2)cc1`, for which the activity change, less the hit threshold is -16.2% (inactive).
With `CCCOc1ccc(C2NC(=S)NC(c3ccccc3)=C2C(=O)Nc2ccc(C)cc2)cc1OC` (centres undefined) the figure was -6.2% (inactive).
As for `O=Cc1cc(-c2ccccc2)[nH]c1-c1ccccc1`, the activity change, less the hit threshold is -15.3% (inactive).
As to `CCN1CCN(CC(=O)c2ccc(OC)cc2)CC1`, the activity change, less the hit threshold is -18.4% (inactive).
In the case of `O=C(NC(=S)Nc1ccccc1)c1ccc(Br)o1` it was 3.3% (active); in that of `COc1ccc(N(CC(=O)N2CCN(Cc3ccccc3)CC2)S(C)(=O)=O)cc1OC`, -16.5% (inactive).
As for `CCCOc1ccc(C(=O)NNC(=S)NC(=O)c2cccs2)cc1`, the activity change, less the hit threshold was -34.1% (inactive).
Consider `COc1ccccc1C(=O)NNC(=O)C(=O)Nc1cccc(Cl)c1C`, for which the activity change, less the hit threshold was 131% (active).
With `COC(=O)c1c(NS(=O)(=O)c2ccc3ccccc3c2)sc2c1CCCC2`, the activity change, less the hit threshold is -15.5% (inactive).
For `CCOC(=O)c1c(N2C(=O)Nc3ccccc3N2O)n[nH]c1-c1cccc(Cl)c1`, the activity change, less the hit threshold was -9.4% (inactive).
Consider `COc1ccccc1-n1cnc2cc(NS(=O)(=O)c3ccc(Br)cc3)ccc21`, for which the activity change, less the hit threshold was -25.5% (inactive).
As for `O=c1cc(-c2ccccc2)cc(-c2ccccc2)n1O`, the activity change, less the hit threshold was 57.6% (active).
Consider `CC(=O)c1sc(-c2ccc(F)cc2)cc1NS(=O)(=O)c1ccc(C)cc1`, for which the activity change, less the hit threshold was -14.9% (inactive).
On to `COCCCn1c(=S)[nH]c2sc3c(c2c1=O)CCCC3`, for which the activity change, less the hit threshold was 40.5% (active).
In the case of `CC1(C)CC(NC(=O)c2ccc(Cl)cc2Cl)CC(C)(C)N1` it was -23.3% (inactive); in that of `ON/C=N/C(=S)Nc1ncc(C(F)(F)F)cc1Cl`, 26.3% (active); in that of `CCCCn1nnc(NC(=O)Cc2ccc(Cl)cc2)n1`, -11.7% (inactive).
As to `COc1cccc(NC(=O)c2nn(-c3ccc(OC)cc3OC)c(=O)c3ccccc23)c1`, the activity change, less the hit threshold is -13.8% (inactive).
For `CN(Cc1ccsc1)C(=O)CCc1nnc(Cc2c[nH]c3ccccc23)o1`, the activity change, less the hit threshold was -10.9% (inactive).
Consider `O=c1c2cc(Br)ccc2nc(-c2ccc(Cl)cc2)n1O`, for which the activity change, less the hit threshold was 133% (active).
Take `CCOc1ccc(-c2cccc(NC(=O)c3ccc(Br)o3)c2)nn1`: the activity change, less the hit threshold was -30.4% (inactive).
As for `O=C(NC(=S)NNC(=O)[C@H]1C[C@@H]1c1ccccc1)c1cccc(F)c1`, the activity change, less the hit threshold is -30.9% (inactive).
Turning to `CS(=O)(=O)N1CCN(c2ccccc2NC(=O)Nc2cccc(Cl)c2)CC1`, the activity change, less the hit threshold was -24.2% (inactive).
In the case of `O=C(NCCc1ccc(F)cc1)c1coc(=O)c(Br)c1` it was -6% (inactive).
Turning to `O=C(O)COc1ccc(NC(=O)c2ccc3c(c2)C(=O)N(C2CCCCC2)C3=O)cc1`, the activity change, less the hit threshold is -6.7% (inactive).
For the molecule `CCCn1c(SCC(=O)N2CCN(C(C)=O)CC2)nc2sc3c(c2c1=O)CCC3`, the activity change, less the hit threshold is 29.6% (active).
With `COc1ccc(CCn2c(S)nc3ccccc3c2=O)cc1`, the activity change, less the hit threshold was -6.5% (inactive).
On to `CC1=NN(c2nc(-c3ccccc3)cs2)C(=O)C1N=Nc1ccccc1` (centres undefined), for which the activity change, less the hit threshold was -28% (inactive).
Consider `COc1cc(NC(=O)c2ccccc2)c(OC)cc1NC(=O)Cc1ccc(Br)cc1`, for which the activity change, less the hit threshold was 12.3% (active).
Turning to `CNC(=O)CSc1nnc(-c2ccco2)n1-c1ccc(C)cc1`, the activity change, less the hit threshold is -16.3% (inactive).
Take `COc1ccc(N2CC(C(=O)OCC(=O)Nc3ccccc3C)CC2=O)cc1` (centres undefined): the activity change, less the hit threshold is -5.6% (inactive).
For `CCOC(=O)c1sc(NC(=S)NC(=O)c2ccccc2)nc1C`, the activity change, less the hit threshold was -3.4% (inactive).
Turning to `O=C(c1ccccc1)c1nccn1-c1ccc(Cl)nn1`, the activity change, less the hit threshold was -7.9% (inactive).
`Cc1[nH]n2c(=O)cc(C(C)(C)C)nc2c1-c1ccccc1`: the activity change, less the hit threshold was 14.6% (active).
In the case of `CCC(C)n1c(=S)[nH]c2ccccc2c1=O` (centres undefined), the activity change, less the hit threshold is 25% (active).
On to `O=C(CSc1cn(CC(=O)N2CCCC2)c2ccccc12)NCC1CCCO1` (centres undefined), for which the activity change, less the hit threshold was -27.5% (inactive).
For `CC(=O)N1CCCc2cc(S(=O)(=O)NCc3ccc(C)cc3)ccc21`, the activity change, less the hit threshold was -9.9% (inactive).
As for `Cc1ccc2nsnc2c1S(=O)(=O)Nc1cccc2nsnc12`, the activity change, less the hit threshold was 3.5% (active).
As for `O=[N+]([O-])c1cc(F)c2cccnc2c1O`, the activity change, less the hit threshold is 6.4% (active).
Regarding `Cc1cccc(/C=C2/S/C(=N/N=C3\CC4CCC3(C)C4(C)C)NC2=O)c1` (centres undefined), the activity change, less the hit threshold is -10.5% (inactive).
In the case of `C/C(=N\NC(=S)Nc1c(C)cccc1C)c1cc2ccccc2o1` it was -16.4% (inactive); in that of `CC1CCC(n2c(=S)[nH]c3ccccc3c2=O)CC1` (centres undefined), 47.8% (active); in that of `Nc1nonc1C(=O)N1CCCC1`, -21% (inactive).
`C/C(CCC12CC3CC(CC(C3)C1)C2)=N\NC(N)=S`: the activity change, less the hit threshold is -17.2% (inactive).
Consider `C=CCN(CC=C)C(=S)NC(=O)c1ccc(OC)c(Br)c1`, for which the activity change, less the hit threshold is 46% (active).
Turning to `COc1cc(/C=C2/C(=O)NN(c3ccc(Cl)c(Cl)c3)C2=O)cc([N+](=O)[O-])c1O`, the activity change, less the hit threshold is -18.7% (inactive).
With `Cc1ccc(C(=O)NNC(=S)NC(=O)c2ccccc2)cc1`, the activity change, less the hit threshold was -25.9% (inactive).
As to `O=C(O)COc1ccccc1/C=C1\SC(=S)N(NC(=O)c2ccccc2O)C1=O`, the activity change, less the hit threshold was -12.9% (inactive).
As to `Cc1cc(C(=O)NNC2CC(=O)N(c3ccc4ccccc4c3)C2=O)c(C)o1` (centres undefined), the activity change, less the hit threshold was -17.4% (inactive).
Take `O=c1c2cc(Cl)ccc2nc(-c2ccc(Cl)c(Cl)c2)n1O`: the activity change, less the hit threshold was 127% (active).
Take `CC12CCC(C(=O)NCc3ccc4c(c3)OCO4)(CC1=O)C2(C)C` (centres undefined): the activity change, less the hit threshold is -5.5% (inactive).
In the case of `CC(=O)/C=C1/C(=O)Nc2ccccc21`, the activity change, less the hit threshold is -27.4% (inactive).
In the case of `O=C(NC(=S)N1CCN(c2ccc(Cl)cc2[N+](=O)[O-])CC1)c1cccs1` it was 2.3% (active); in that of `O=c1c2cc(Br)ccc2nc(-c2ccc([N+](=O)[O-])cc2)n1O`, 43.1% (active).
As to `O=C(OCc1ccc(F)cc1)c1cc(S(=O)(=O)N2CCCCC2)ccc1N1CCOCC1`, the activity change, less the hit threshold is -12.7% (inactive).
As for `C/C(=N\NC(=O)c1cc2ccccc2cc1O)c1ccc(C)o1`, the activity change, less the hit threshold was 30.2% (active).
Consider `CCN(CC)C(=S)NC(=O)c1ccc(OC)c(Br)c1`, for which the activity change, less the hit threshold was -11% (inactive).
Turning to `S=c1[nH]cnc2scc(-c3ccccc3)c12`, the activity change, less the hit threshold was 44.9% (active).
On to `CCOc1ccc(N)c(SSc2cc(OCC)ccc2N)c1`, for which the activity change, less the hit threshold was -17% (inactive).
With `COc1ccc(-n2nc(C(=O)NCC(=O)NCc3ccc(F)cc3)c3ccccc3c2=O)cc1OC` the figure was -10.3% (inactive); with `Nc1nonc1-n1nnc(C(=O)N/N=C/c2cccc(Cl)c2Cl)c1CN1CCCC1`, -9.3% (inactive).
With `Cc1cc(S(=O)(=O)N2CCOCC2)ccc1OCC(=O)NCc1ccco1`, the activity change, less the hit threshold was -12.9% (inactive).
Turning to `O=C(NC(=S)Nc1nc2ccccc2s1)c1ccco1`, the activity change, less the hit threshold was 40.4% (active).
In the case of `Cc1ccc(CS(=O)(=O)c2ncc(Cl)c(C(=O)Nc3nnc(C)s3)n2)cc1`, the activity change, less the hit threshold is -0.8% (inactive).
With `COc1ccc(N(CC(=O)N2CCN(Cc3ccccc3)CC2)S(C)(=O)=O)cc1`, the activity change, less the hit threshold is -25.7% (inactive).
In the case of `Cc1ccc(C(=O)CC(=O)c2cccc(F)c2)c(O)c1` it was -14.8% (inactive); in that of `CCNC(=S)N/N=C1\C(=O)c2cccc3cccc1c23`, -4% (inactive).
With `CNC(=O)c1ccc(NC(=O)CN2c3cccc4cccc(c34)S2(=O)=O)cc1` the figure was -18.1% (inactive); with `O=C(CN1CCN(c2ccc(Cl)cc2)CC1)Nc1ccc(F)cc1`, -21.6% (inactive).
For `CNC(=S)N/N=C/c1cc(Br)cc(Br)c1O`, the activity change, less the hit threshold was -6.6% (inactive).
As for `C#CCN1C(=O)S/C(=C\c2ccc(-c3ccc(C(=O)O)cc3C)o2)C1=O`, the activity change, less the hit threshold is -20.3% (inactive).
As for `COc1cccc(N2CC(C(=O)Nc3nnc(SCC(=O)NCC4CCCO4)s3)CC2=O)c1` (centres undefined), the activity change, less the hit threshold is -12.6% (inactive).
For `Cc1ccc(-c2nc(N)s[n+]2-c2ccccc2)cc1`, the activity change, less the hit threshold is 11.3% (active).
In the case of `O=C(COC(=O)c1cc(Br)ccc1O)Nc1cccnc1Cl` it was -19.3% (inactive); in that of `CN(C)CCCN=C(NO)c1ccc(Cl)cc1Cl`, -14.9% (inactive).
Take `O=c1oc2ccccc2c(NC2CCCCC2)c1NS(=O)(=O)c1ccc(Cl)cc1`: the activity change, less the hit threshold is -14.5% (inactive).
For `CC1CCCN(C(=O)COC(=O)c2cc(-c3cccs3)nn2-c2ccccc2)C1` (centres undefined), the activity change, less the hit threshold was -25.5% (inactive).
In the case of `S=c1[nH]c(-c2ccccc2)cn1/N=C/c1cccc2ccccc12` it was -7.9% (inactive); in that of `O=C(NCCc1nnc2ccc(NCc3ccc(Cl)cc3)nn12)c1ccccc1`, -7.7% (inactive); in that of `c1ccc(Cn2ncc3c(N4CCN(C(c5ccccc5)c5ccccc5)CC4)ncnc32)cc1`, -29.3% (inactive).
Regarding `COc1cccc(C2C3=C(N=c4s/c(=C\c5ccc(OCC(=O)O)cc5)c(=O)n42)c2ccccc2CC3)c1` (centres undefined), the activity change, less the hit threshold was -38.5% (inactive).
On to `S=c1[nH]nc(Nc2ccc(Cl)cc2)s1`, for which the activity change, less the hit threshold is -19.3% (inactive).
With `CON/C=N/C(=S)Nc1ncc(C(F)(F)F)cc1Cl` the figure was 29.7% (active); with `Cc1ccc(C)c(NC(=S)NC(=O)c2cncc(Br)c2)c1`, -2.9% (inactive).
In the case of `CC(NC(=O)c1ccc(F)cc1)c1ccc2c(c1)CCCC2` (centres undefined), the activity change, less the hit threshold was 26.1% (active).
Turning to `O=C(Cn1nc(-c2ccccc2)c2ccccc2c1=O)Nc1ccc(O)cc1`, the activity change, less the hit threshold is -25.7% (inactive).
For `O=C1OC(/C=C/c2ccccc2)=NC/1=C/c1ccco1`, the activity change, less the hit threshold is -29% (inactive).
Consider `COc1ccccc1C(=O)Nc1ccnn1C1CCN(C(=O)c2ccoc2C)CC1`, for which the activity change, less the hit threshold is -12.1% (inactive).
For the molecule `COc1ccc(C(=O)NC(=S)N(C)C2CCCCC2)cc1`, the activity change, less the hit threshold was -3.2% (inactive).
With `O=C1c2ccccc2C(=O)N1CCc1nc(-c2ccccn2)no1`, the activity change, less the hit threshold is -15.6% (inactive).
In the case of `Cc1nn(-c2ccccc2)c(N2CCCC2)c1/C=N/O` it was -13.5% (inactive).

The record behind these values is PubChem BioAssay AID1942 (Johns Hopkins Ion Channel Center, 2009).
